According to PubChem BioAssay (NCATS):
“And” between values parts separate entries of the source, which are not always exact repeats. Identical values can stand only once. Values without a mark were called inactive. Records with an inconclusive call do not appear. A call without a number means that no potency is given here. The source made the active and inactive calls. Unless noted, the call rests on the fitted dose curve; in most records, active means well fitted curve in the direction sought with a large enough effect; inconclusive means small, poorly fitted or top-dose-only effect, or another doubt; inactive means no such curve, though single readings can be large; an effect the other way counts as inactive or inconclusive.

Assays:
[1] = Cell Viability - N2a (AID 540); settings: N2a mouse neuroblastoma cell viability; activity change, negative = cytotoxicity: at 92.2 µM (top of the series);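 further: cells exposed to compound for 40 h at 37 °C; nearly all actives have a fitted effect of over 45% in size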; further: potency means the concentration at half of the fitted maximal effect
In short: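 Cytotoxicity was scored as loss of cellular ATP in N2a cells, a mouse neuroblastoma line. Compounds are applied in a qHTS concentration series for 40 hr at 37 °C.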

[2] = Cell Viability - NIH 3T3 (AID 541); settings: NIH 3T3 cell viability, qHTS; activity change, negative = cytotoxicity: at 92.2 µM (top of the series);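 further: cells exposed to compound for 40 hours; nearly all actives have a fitted effect of over 25% in size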; further: potency means the concentration at half of the fitted maximal effect
In short: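 Cells seeded at 1000/well, rested 5 hr at 37 °C, then dosed and incubated 40 hr at 37 °C. CellTiter-Glo added, 20 min room temperature, luminescence read. AC50 by Hill fit.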

[3] = Cell Viability - HUV-EC-C (AID 542); settings: HUV-EC-C endothelial cell viability, qHTS; series mostly up to 92.2 µM;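 further: cells exposed to compound for 40 hours; nearly all actives have a fitted effect of over 35% in size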; further: potency means the concentration at half of the fitted maximal effect
In short: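 Cells were seeded at 1000 per well and incubated 5 hr at 37 °C before compound addition. After 40 hr at 37 °C, CellTiter-Glo reagent was added for 20 min and luminescence read. AC50 values came from Hill-equation modelling.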

[4] = Cell Viability - H-4-II-E (AID 543); settings: H-4-II-E rat hepatoma viability; series mostly up to 92.2 µM;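 further: cells exposed to compound for 40 hours; nearly all actives have a fitted effect of over 35% in size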; further: potency means the concentration at half of the fitted maximal effect
In short: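 Cells seeded at 1500 per well and rested 5 hr; compounds added; 40 hr incubation at 37 °C; CellTiter-Glo added, 20 min at room temperature; luminescence read. Hill-equation fits gave AC50.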

[5] = Cell Viability - SH-SY5Y (AID 544); settings: SH-SY5Y neuroblastoma cell viability; series mostly up to 92.2 µM;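 further: cells exposed to compound for 40 hours; nearly all actives have a fitted effect of over 55% in size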; further: potency means the concentration at half of the fitted maximal effect
In short: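 Cells were plated at 1500 per well and allowed 5 hr at 37 °C. Compounds were added across a concentration range and incubated 40 hr at 37 °C. CellTiter-Glo was added for 20 min at room temperature before luminescence reading.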

[6] = Cell Viability - Renal Proximal Tubule (AID 545); settings: renal proximal tubule cells viability, primary cells of rat origin; series mostly up to 91.7 µM;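 further: cells exposed to compound for 40 hours; nearly all actives have a fitted effect of over 40% in size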; further: potency means the concentration at half of the fitted maximal effect
In short: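 Cytotoxicity is scored as a concentration-dependent drop in cellular ATP in primary rat renal proximal tubule cells exposed for 40 hr. AC50 derives from Hill modelling.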

[7] = target: Glucocorticoid receptor (Homo sapiens) (UniProt P04150); assay: GR-GFP Redistribution (AID 450;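 active means compounds whose dose series gives a full or clear partial fitted curve of increased nuclear translocation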; further: potency means the concentration at half of the fitted maximal effect); settings: U2OS GR-GFP nuclear translocation, laser cytometry, 2 h
Sequence of Glucocorticoid receptor (Homo sapiens) (P04150 whole entry, looked up, the tested form may be a part): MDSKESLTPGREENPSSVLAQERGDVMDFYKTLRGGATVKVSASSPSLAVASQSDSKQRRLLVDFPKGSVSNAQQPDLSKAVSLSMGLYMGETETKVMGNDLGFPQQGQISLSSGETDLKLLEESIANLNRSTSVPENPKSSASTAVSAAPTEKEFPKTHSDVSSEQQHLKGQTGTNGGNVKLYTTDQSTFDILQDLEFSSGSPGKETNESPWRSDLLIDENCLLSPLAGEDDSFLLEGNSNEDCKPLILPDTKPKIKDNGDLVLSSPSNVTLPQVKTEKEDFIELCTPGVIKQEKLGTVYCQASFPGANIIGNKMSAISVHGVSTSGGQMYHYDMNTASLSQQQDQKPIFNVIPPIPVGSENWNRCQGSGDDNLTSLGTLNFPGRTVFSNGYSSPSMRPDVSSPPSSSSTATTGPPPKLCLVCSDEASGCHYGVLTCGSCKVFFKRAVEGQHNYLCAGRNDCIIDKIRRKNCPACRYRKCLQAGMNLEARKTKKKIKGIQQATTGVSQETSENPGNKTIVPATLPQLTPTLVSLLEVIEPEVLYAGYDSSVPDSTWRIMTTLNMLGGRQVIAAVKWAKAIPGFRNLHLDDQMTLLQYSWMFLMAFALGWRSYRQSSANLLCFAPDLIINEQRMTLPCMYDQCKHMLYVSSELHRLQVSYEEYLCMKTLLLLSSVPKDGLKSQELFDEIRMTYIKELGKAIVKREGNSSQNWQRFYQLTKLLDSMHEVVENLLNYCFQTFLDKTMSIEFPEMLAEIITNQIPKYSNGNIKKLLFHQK

[8] = target: Mitogen-activated protein kinase 10 (Mus musculus) (UniProt Q61831); assay: JNK3 AlphaScreen Assay (AID 530; active means well fitted curve in either direction with a large enough effect, not every such curve was filed as active;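 further: kinase came from lysate of stimulated human HepG2 cells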; further: potency means the concentration at half of the fitted maximal effect); settings: JNK3 lysate, c-Jun phosphorylation; series mostly up to 57.1 µM
In short: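 qHTS titrations with 15 min compound pre-incubation before adding ATP (10 uM final). Read-out: AlphaScreen of Ser73-phosphorylated biotin-GST-cJun using HepG2 lysate JNK3 activated by IL-1β and TNFα.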

[9] = Stat Signaling Pathway (AID 446; active means well fitted curve in either direction with a large enough effect, not every such curve was filed as active;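 further: ME-180 cervical cancer cells given 40 pM IL-6 alongside compound; SIE-controlled beta-lactamase reporter measured as 460/530 nm FRET emission ratio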); settings: ME-180 (cervical carcinoma) SIE beta-lactamase reporter, IL-6 stimulated, 5 h
In short: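 Emission at 460 and 530 nm (excitation 405 nm) reports SIE-controlled beta-lactamase in ME-180 cells. Cells received compound with 40 pM IL-6 for 5 hrs at 37 C; data scaled between 300 pM IL-6 and 125 nM JAK-inhibitor controls.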

[10] = target: Glucocorticoid receptor (Homo sapiens) (UniProt P04150); assay: GR-EFC Redistribution (AID 451; calls by dose curve; further: potency means the concentration at half of the fitted maximal effect); settings: CHO-K1 GR-EFC translocation, beta-gal luminescence, 2 h
In short: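 Translocation of GR-ED fusion to nuclear EA restores b-gal, read by luminescence after 1 h room-temperature detection. Engineered CHO-K1 biosensor cells, 1,000/well, exposed 2 h at 37 C to titrations up to 46 uM final.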

With `[Cl][In]([Cl])[Cl]` the activity change, negative = cytotoxicity [1] was -0.39%, the Potency [2] was “inactive” and the Potency [3] was “inactive”. For the same compound, the Potency [4] was “inactive”, the Potency [5] was “inactive” and the Potency [6] was “inactive”.

`Nc1ncnc2c1ncn2[C@@H]1O[C@H](CO)[C@@H](O)[C@H]1O` gave a Potency [7] of over 20.6 µM.

Compound `CC1=C(/C=C/C(C)=C/C=C/C(C)=C/C(=O)O)C(C)(C)CCC1` has a Potency [7] of over 20.6 µM.

In the case of `NCCNCCNCCNCCN`, the Potency [8] is reported as “inactive”, the activity change, negative = cytotoxicity [1] is reported as -2.82% and the Potency [2] is reported as “inactive”. For the same compound, the Potency [3] was “inactive”, the Potency [4] was “inactive” and the Potency [5] was “inactive”. The Potency [6] was “inactive”.

In the case of `CN(C)CCCN1c2ccccc2CCc2ccccc21`, the activity, negative = inhibition ([9]; at 17.2 µM (top of the series)) is reported as 2.6% and 1.4% and the Potency [8] is reported as “inactive”.

In the case of `NC(=O)N/N=C/c1ccc([N+](=O)[O-])o1`, the Potency [8] is reported as “inactive”, the Potency [1] is reported as 31.6 µM (active) and the activity change, negative = cytotoxicity [2] is reported as -81.4% (active). For the same compound, the Potency [3] was “inactive”, the Potency [4] was 31.6 µM (active) and the Potency [5] was “inactive”. The Potency [6] was “inactive”.

With `C=Cc1c(C)c2cc3[nH]c(cc4nc(cc5nc(cc1[nH]2)C(C)=C5CCC(=O)O)C(CCC(=O)O)=C4C)c(C)c3C=C` the Potency [7] was over 46 µM, the Potency [10] was over 46 µM and the Potency [8] was 398 nM [activator] (active).

For `Cc1c(O)cccc1C(=O)N[C@@H](CSc1ccccc1)[C@H](O)CN1C[C@H]2CCCC[C@H]2C[C@H]1C(=O)NC(C)(C)C`, the Potency [8] was “inactive”, the activity change, negative = cytotoxicity [1] was -108% (active) and the Potency [3] was 31.6 µM (active). For the same compound, the Potency [4] was 31.6 µM (active), the Potency [5] was 1.26 µM (active) and the Potency [6] was 31.6 µM (active).

In the case of `Oc1cccc(O)c1`, the Potency [8] is reported as “inactive”, the activity change, negative = cytotoxicity [1] is reported as -7.46% and the Potency [2] is reported as “inactive”. For the same compound, the Potency [3] was “inactive”, the Potency [4] was “inactive” and the Potency [6] was “inactive”.

Compound `CN(C)CCN(Cc1ccccc1)c1ccccn1` has a Potency [7] of over 20.6 µM.

With `CC1=C(CC(=O)O)c2cc(F)ccc2/C1=C\c1ccc(S(C)(=O)=O)cc1` the activity, negative = inhibition ([9]; at 38 µM (top of the series)) was -25.4% and the Potency [8] was “inactive”.

For `c1ccc2c(CC3=NCCN3)cccc2c1`, the activity, negative = inhibition ([9]; at 17.2 µM (top of the series)) was 6.58% and 9.6% and the Potency [8] was “inactive”.

Compound `CCCn1cnc2c1c(=O)n(CCCCC(C)=O)c(=O)n2C` has an activity, negative = inhibition ([9]; at 38 µM (top of the series)) of 10.7%, a Potency [7] of over 46 µM and a Potency [10] of over 46 µM. For the same compound, the Potency [8] was “inactive”.

With `CC1(C)[C@@H]2CC[C@@]1(C)C(=O)C2` the Potency [8] was “inactive”, the activity change, negative = cytotoxicity [1] was 2.78% and the Potency [2] was “inactive”. The Potency [3] was “inactive”, the Potency [4] was “inactive” and the Potency [5] was “inactive”. The Potency [6] was “inactive”.

`Cc1cc(CC(=O)O)n(C)c1C(=O)c1ccc(Cl)cc1` gave an activity, negative = inhibition ([9]; at 17.2 µM (top of the series)) of 8.99%, a Potency [7] of over 20.6 µM and a Potency [10] of over 20.6 µM. The Potency [8] was “inactive”, the activity change, negative = cytotoxicity [1] was -9.12% and the Potency [2] was “inactive”. The Potency [3] was “inactive”, the Potency [4] was “inactive” and the Potency [5] was “inactive”. For the same compound, the Potency [6] was “inactive”.

In the case of `CCCCCCCCCCCCCCCC(=O)NCCO`, the activity, negative = inhibition ([9]; at 38 µM (top of the series)) is reported as -2.15% and the Potency [8] is reported as “inactive”.

For `COc1ccccc1O`, the Potency [8] was “inactive”, the activity change, negative = cytotoxicity [1] was 1.24% and 7.3% and 7.13% and the Potency [2] was “inactive”. For the same compound, the Potency [3] was “inactive”, the Potency [4] was “inactive” and the Potency [5] was “inactive”. The Potency [6] was “inactive”.

With `O=c1cc(CO)occ1O` the Potency [7] was over 46 µM, the Potency [10] was over 46 µM and the Potency [8] was “inactive”.

In the case of `NC(=O)c1ncn([C@@H]2O[C@H](CO)[C@@H](O)[C@H]2O)n1`, the Potency [8] is reported as “inactive”, the Potency [2] is reported as 25.1 µM (active) and the Potency [3] is reported as “inactive”. For the same compound, the Potency [5] was 31.6 µM (active) and the Potency [6] was “inactive”.

In the case of `c1ccc(CN(CC2=NCCN2)c2ccccc2)cc1`, the activity, negative = inhibition ([9]; at 17.2 µM (top of the series)) is reported as -2.58% and 2.91% and -16.4% and the Potency [8] is reported as “inactive”.

For `Nc1ccc(S(=O)(=O)Nc2ccc(Cl)nn2)cc1`, the activity, negative = inhibition ([9]; at 17.2 µM (top of the series)) was -3.21% and the Potency [8] was “inactive”.

For `O=C(O)CN1C(=O)c2cccc3cccc(c23)C1=O`, the Potency [8] was “inactive”.

Work on `COc1ccc2c(c1)C(=O)N(CCc1ccc(S(=O)(=O)NC(=O)NC3CCCCC3)cc1)C(=O)C2(C)C` yielded an activity, negative = inhibition ([9]; at 17.2 µM (top of the series)) of -7.41%, a Potency [7] of over 20.6 µM and a Potency [10] of over 20.6 µM. For the same compound, the Potency [8] was “inactive”.

With `Nc1ccc(S(=O)(=O)Nc2nccs2)cc1` the activity, negative = inhibition ([9]; at 17.2 µM (top of the series)) was -1.46%, the Potency [7] was over 20.6 µM and the Potency [10] was over 20.6 µM. The Potency [8] was “inactive”, the activity change, negative = cytotoxicity [1] was -2.29% and the Potency [3] was “inactive”. The Potency [4] was “inactive” and the Potency [6] was “inactive”.

With `CCCCN1CCCC[C@H]1C(=O)Nc1c(C)cccc1C` the activity, negative = inhibition ([9]; at 17.2 µM (top of the series)) was 1.67% and the Potency [8] was “inactive”.

With `CCn1cc(C(=O)O)c(=O)c2cnc(N3CCNCC3)nc21` the activity, negative = inhibition ([9]; at 17.2 µM (top of the series)) was 3.23% and 2.72% and the Potency [8] was “inactive”.
